# Laboratory results: PubChem BioAssay AID2058 (Sanford-Burnham Center for Chemical Genomics, 2009)
# Among all 290,000 compounds or so, about 150 (0.052%) were called active. This is one part of a sample in which actives are shown more often than they occur.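 The calls were made as follows: active = inhibition of at least 50% with at least 30 cells and total cytoplasm GFP at most 10,000,000; inconclusive = under 30 cells or total GFP of 10,000,000 plus; inactive = the rest.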 Results with a measured potency or affinity are listed apart.
# Target: G-protein coupled receptor 35 (Homo sapiens) (UniProt Q9HC97)
# Sequence (Q9HC97 whole entry, looked up): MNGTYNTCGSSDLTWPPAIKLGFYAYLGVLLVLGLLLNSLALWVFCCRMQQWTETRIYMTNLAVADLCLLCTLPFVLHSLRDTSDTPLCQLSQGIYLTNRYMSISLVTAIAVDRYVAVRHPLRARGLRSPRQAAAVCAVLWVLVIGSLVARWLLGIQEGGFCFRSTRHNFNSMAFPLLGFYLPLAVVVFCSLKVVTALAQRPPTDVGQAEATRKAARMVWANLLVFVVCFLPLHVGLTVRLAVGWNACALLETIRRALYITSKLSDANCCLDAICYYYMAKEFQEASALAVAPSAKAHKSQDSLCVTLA
# Test: GPR35 antagonists blocking zaprinast-driven arrestin recruitment, primary screen, imaging, U2OS, beta-arrestin-GFP, zaprinast agonist (AID 2058)
# Details: U2OS GPR35 beta-arrestin-GFP translocation imaging, zaprinast antagonism; at 10 µM; hits give high values
row,Compound,inhibition
1,O=C(NCc1nnc(SCc2ccc(C(F)(F)F)cc2)n1-c1ccccc1)C12CC3CC(CC(C3)C1)C2,89.4% (active)
2,O=c1[nH]cnc2sc3c(c12)CN(Cc1ccccc1)CC3,-2.4% (inactive)
3,Oc1ccc(/C=N/Nc2nc(-c3cccnc3)nc3ccccc23)c(O)c1,8.3% (inactive)
4,CC(C)c1cc(=O)oc2c3c4c(cc12)CCCN4CCC3,-1.4% (inactive)
5,O=C(CCc1nnc2n(Cc3ccc(F)cc3)c(=O)c3ccccc3n12)NCCCN1CCOCC1,-5.8% (inactive)
6,CCOC(=O)N1CC=C2C(C#N)=C(N)C(C#N)(C#N)[C@H](c3ccc(OCC)c(OCC)c3)[C@H]2C1,-0.6% (inactive)
7,CC[n+]1ccccc1/C=C/c1ccc(N(C)C)cc1,-10.4% (inactive)
8,CCOc1ccc(CN2CCN(Cc3cccc4nonc34)CC2CCO)cc1 (stereo not drawn),97.5% (active)
9,Cc1nn(C(C)C(=O)NCCc2ccco2)c(=O)c2nn(-c3ccccc3)c(C)c12 (stereo not drawn),-4% (inactive)
10,CCCCc1nc(SCC(=O)Nc2nnc(CCCC)s2)n[nH]1,-13.1% (inactive)
11,COc1cc(/C=N/O)ccc1OCc1ccccc1Cl,-5.4% (inactive)
12,COc1ccc(/C=C2\SC(=S)N(CCC(=O)Nc3cccc(C(=O)O)c3)C2=O)cc1,2.8% (inactive)
13,O=C(CCCN1C(=O)S/C(=C\C=C\c2ccccc2)C1=O)Nc1ccc(O)cc1,18.5% (inactive)
14,CCOc1ccccc1CN1CCN(Cc2cccc3nonc23)CC1CCO (stereo not drawn),28.2% (inactive)
15,O=C(O)c1ccc(Nc2cc(Cl)c3nonc3c2[N+](=O)[O-])cc1,8.7% (inactive)
16,O=[N+]([O-])c1c(-c2cn[nH]c2)n[nH]c1-c1cn[nH]c1,-2% (inactive)
17,COc1ccc2nc3oc(C(=O)N4CCN(c5cccc(C(F)(F)F)c5)CC4)cc3cc2c1,8.6% (inactive)
18,CCCN1C=CC(=CC=C(C#N)C#N)C=C1,59.2% (active)
19,CC(NC(=O)NC1CCCCC1)c1ccccc1 (stereo not drawn),5.6% (inactive)
20,CN(C)c1nc(N2CCN(c3ccccc3)CC2)c(C#N)c(=O)o1,16.3% (inactive)
21,CCN(CC)S(=O)(=O)c1ccc(Cl)c(NC(=O)c2cc(Cl)ccc2Cl)c1,7.1% (inactive)
22,Cc1ccc(Cn2ncc3c(N4CCN(C)CC4)ncnc32)cc1,-0.4% (inactive)
23,CN(C)/C=C1\C(=O)ON=C1c1ccccc1,-9.5% (inactive)
24,Cc1ccccc1N1CCN(C2CCCN(C(=O)c3ccc(Cl)s3)C2)CC1 (stereo not drawn),0.1% (inactive)

row,Compound,inhibition
1,Cc1ccc(-c2nnc(N3CC(C)OC(C)C3)c3ccccc23)cc1 (stereo not drawn),13.6% (inactive)
2,O=C(NC(c1ccccc1)c1ccccc1)c1ccc(CO)cc1,7% (inactive)
3,O=C(CCN1C(=O)S/C(=C\c2ccc(Cl)cc2)C1=O)Nc1ccc(C(=O)O)cc1,4.2% (inactive)
4,CCc1ccccc1NC(=O)c1cccc(NC(=O)/C=C/c2ccco2)c1,10.4% (inactive)
5,Cc1nc2c(C(=O)NCc3ccc4c(c3)OCO4)cnn2c(C)c1Cc1ccc(F)cc1Cl,-16.4% (inactive)
6,N#C/C(=C/c1ccc(Sc2nc3ccccc3[nH]2)o1)c1cccc(F)c1,-1.5% (inactive)
7,COC(=O)c1ccc2c(c1)C(C)(C)C(/C=C/c1ccccc1O)=[N+]2C,18.9% (inactive)
8,Cc1ccc(NC(=O)c2nc[nH]c2C(=O)N[C@@H](C)c2ccccc2)cc1,53.8% (inactive)
9,CCN(CC)c1ccc(/C=C(\C#N)c2nc(-c3cccs3)c(NC(C)=O)s2)cc1,70.6% (active)
10,CC(NS(=O)(=O)OCC(Cl)(Cl)Cl)c1ccc(Br)cc1 (stereo not drawn),2.8% (inactive)
11,Cc1cc(C)c(S(=O)(=O)N2CCCOC2CNC(=O)C(=O)NCc2cccs2)c(C)c1 (stereo not drawn),-5.9% (inactive)
12,CCCOc1ccc([C@@H]2C3CN(C(=O)OCC)CC=C3C(C#N)=C(N)C2(C#N)C#N)cc1OC (stereo partly drawn),16.5% (inactive)
13,COc1cc(C2C3CN(C)CC=C3C(C#N)=C(N)C2(C#N)C#N)ccc1OC(C)C (stereo not drawn),16.1% (inactive)
14,COC(=O)c1cccc(NC(=O)c2nn(C(C)C)c(=O)c3ccccc23)c1,25.1% (inactive)
15,N#C/C(=C/c1ccc(N2CCCCC2)cc1)c1cccc(F)c1,11.7% (inactive)
16,Cc1[nH][nH]c(=O)c1N=Nc1ccc(Cl)cc1,-3.2% (inactive)
17,Cc1ccc(CNC(=S)NC2CCCCC2)cc1,-8.5% (inactive)
18,CCN(C(=O)Cc1c(C(=O)O)n(C)c2ccccc12)c1cccc(C)c1,6.8% (inactive)
19,COc1ccc(CNc2cc(C)nc3ccc(OC)cc23)cc1,7.8% (inactive)
20,C/C(=N\NC(=O)c1cc(-c2ccc(C)s2)[nH]n1)c1ccncc1,-6.8% (inactive)
21,O=[N+]([O-])c1c(Nc2ccc(O)cc2)cc(Cl)c2nonc12,72.1% (active)
22,O=C(CSc1nnc(-c2ccc(F)cc2)o1)c1ccc2c(c1)OCCO2,11.5% (inactive)
23,NS(=O)(=O)c1cccc(C(=O)NC2CCSc3ccccc32)c1 (stereo not drawn),-7.4% (inactive)
24,CCCOC(=O)c1ccc(Nc2cc(C)nc3ncnn23)cc1,11.5% (inactive)

row,Compound,inhibition
1,O=C1/C(=C/c2ccc(O)c([N+](=O)[O-])c2)SC(=S)N1Cc1ccccc1,0.6% (inactive)
2,COc1ccc(C(=O)NCCc2nnc(SCC(=O)Nc3ccc(Br)cc3)n2C)cc1,0.4% (inactive)
3,Oc1ccc(Nc2nc(-c3ccccc3F)nc3ccccc23)cc1,-5.3% (inactive)
4,COc1ccc(S(=O)(=O)N2CCOC2CNC(=O)C(=O)NCCc2c[nH]c3ccccc23)cc1 (stereo not drawn),4.5% (inactive)
5,CCCCCC(=O)N/N=C(\C)c1ccc(Cl)cc1,-9.2% (inactive)
6,CCc1ccc2[nH]c(=O)c(CN(CCN3CCOCC3)C(=O)Nc3ccccc3F)cc2c1,8.5% (inactive)
7,O=C(CCCN1C(=O)/C(=C\c2ccccc2)SC1=S)Nc1ccc(O)cc1C(=O)O,-10% (inactive)
8,COC(=O)c1cc(-c2ccc(Cl)cc2)n[nH]1,10.8% (inactive)
9,CN1C(=S)N(c2cccnc2)C(=O)/C1=C\c1ccc(N(C)C)cc1,15.6% (inactive)
10,COc1ccc(C2CC(c3ccc(F)cc3)=NN2c2ccccc2)cc1OC (stereo not drawn),-7.1% (inactive)
11,CC1=CC(=C(C#N)c2nc3ccccc3s2)C=C(C)N1CC1CCCO1 (stereo not drawn),3.3% (inactive)
12,CC1Cc2ccccc2N1C(=O)c1cccnc1 (stereo not drawn),20.2% (inactive)
13,CC(C)(C)OC(=O)N1CC=C2C(C#N)=C(N)C(C#N)(C#N)[C@H](c3cccnc3)[C@H]2C1,3.8% (inactive)
14,Cc1ccc(CNC(=O)CSc2nc3ccsc3c(=O)n2Cc2ccc(C(=O)O)cc2)cc1,-4.6% (inactive)
15,CCOC(=O)CCCSc1nc2sc3c(c2c(=O)[nH]1)CCC3,1.8% (inactive)
16,COc1ccc(/C=C(\C#N)C(=O)NC(C)c2ccccc2)cc1O (stereo not drawn),9.9% (inactive)
17,Nc1c(C(=O)Nc2nccs2)sc2nc(-c3cccs3)cc(C(F)(F)F)c12,14.2% (inactive)
18,O=C(/C=C/c1ccco1)Nc1ccccc1C(=O)Nc1cccc(C(=O)O)c1,-11.1% (inactive)
19,N#CC1=C(N)C(C#N)(C#N)[C@H](c2cccnc2)[C@H]2CN(C(=O)OCc3ccccc3)CC=C12,0.1% (inactive)
20,O=C(NCC1CC1)Nc1ccccc1,-5% (inactive)
21,O=C1Oc2ccccc2C(=O)/C1=C/N1CCN(c2ccccc2F)CC1,-6.9% (inactive)
22,CN(C)/C=C1\SC(=S)N(c2ccc(F)cc2)C1=O,9.5% (inactive)
23,N#C/C(=C\c1ccc(N2CCOCC2)o1)C(=O)NC1CCCCC1,8.1% (inactive)
24,Cc1ccc(C2(COC(=O)C(C)C)CO2)c(OC(=O)C(C)C)c1 (stereo not drawn),10.9% (inactive)

row,Compound,inhibition
1,COc1cccc(/C=C(\C#N)c2nc3ccc(C)cc3[nH]2)c1OCC(=O)O,-10.4% (inactive)
2,CC(C)[C@H](Nc1ccc(S(=O)(=O)N2CCOCC2)cc1[N+](=O)[O-])C(=O)OCC(=O)N(C(C)C)C(C)C,11.5% (inactive)
3,CCN1C(=O)/C(=C/C=C2\N(CC)c3cc(S(=O)(=O)N(C)C)ccc3N2c2ccccc2)SC1=S,62% (active)
4,CC(=O)NNC(=O)CN1C(=O)/C(=C/c2ccccc2)SC1=S,-0.2% (inactive)
5,CC(/C=C1\SC(=S)N(CCC(=O)Nc2ccc(O)cc2)C1=O)=C\c1ccccc1,0.1% (inactive)
6,Cc1ccc(C)c(NC(=O)Nc2ccc3c(c2)OCO3)c1,-7.8% (inactive)
7,CCN1C(=O)/C(=C/C=C2/Sc3ccccc3N2CCO)SC1=S,-15.5% (inactive)
8,Cc1c(C(=O)Nc2cccc(N(C)S(C)(=O)=O)c2)cccc1[N+](=O)[O-],-4.4% (inactive)
9,CCOc1ccc(/C=C2/SC(=O)NC2=S)cc1,5.9% (inactive)
10,CCN(CC)c1ccc(/C=C(\C#N)c2ccccn2)cc1,15.1% (inactive)
11,COc1cc(C#N)ccc1OCC(=O)N1CCc2ccccc2C1,10.3% (inactive)
12,COc1cccc(CNS(=O)(=O)c2ccc3c(c2)N(C(C)=O)CCO3)c1,-10.2% (inactive)
13,NNC(=O)c1sc(-c2ccc(Cl)cc2)cc1N,10.1% (inactive)
14,C=CCn1c(SCC(=O)N(C)C2CCS(=O)(=O)C2)nnc1-c1ccncc1 (stereo not drawn),11.4% (inactive)
15,Cc1ccc(-c2nc3ncccc3n2O)cc1,2.4% (inactive)
16,COc1ccc(CCC(=O)Nc2ccc(Cl)c(S(=O)(=O)N3CCCC3)c2)cc1,-7.8% (inactive)
17,C[C@@H]1CC=C[C@H]2[C@H]1C(=O)N(Cc1ccccc1)[C@H]2c1ccc(F)c(-c2ccc(N(C)C)cc2)c1,17.6% (inactive)
18,COc1ccc(NC(=O)/C(Cl)=C(/Cl)S(=O)Cc2ccccc2)cn1 (stereo not drawn),9.5% (inactive)
19,Clc1ccc(Cn2ncc3c(N4CCCC4)ncnc32)cc1,-11.9% (inactive)
20,COc1ccccc1NC(=O)N1CCN(Cc2ccc3c(c2)OCO3)CC1,-7.3% (inactive)
21,O=C(Nc1ccc(C2=NCCN2)cc1)c1ccc(C(=O)Nc2ccc(C3=NCCN3)cc2)c([N+](=O)[O-])c1,-3.6% (inactive)
